# Test results: PubChem BioAssay (NCI)
# About 79,000 compounds went through this panel and 15% of them were active in at least one assay; those are over-represented in the sample as a whole. Unmarked numbers belong to inactive results. Activity calls are given as the source filed them. No stated cut-off is given here; in the data, active means growth inhibition above about 70%; inactive means the rest.
# Assays:
# [1] = NCI Yeast Anticancer Drug Screen. Data for the rad50 strain (AID 155);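 further: 0% = growth of vehicle-only cultures of the same strain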; conditions: S. cerevisiae rad50 strain growth inhibition; at 50.0 µM; active compounds read high
# How it was run: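 Readout: growth inhibition relative to vehicle-treated cultures. Compound exposure was carried out in a genetically defined yeast strain deficient in DNA damage repair.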
# [2] = NCI Yeast Anticancer Drug Screen. Data for the mec2-1 strain (AID 157); conditions: S. cerevisiae mec2-1 strain, at 50.0 µM, active compounds read high
# How it was run: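 Compounds were applied to mec2-1 yeast cells. Their growth was then compared with that of vehicle-treated cultures to give growth inhibition.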
# [3] = NCI Yeast Anticancer Drug Screen. Data for the sgs1 mgt1 strain (AID 161);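 further: 0% = growth of cultures given vehicle only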; conditions: S. cerevisiae sgs1 mgt1 strain, at 50.0 µM, active compounds read high
# How it was run: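 This yeast growth screen uses a strain with defined DNA-repair lesions; compound-treated growth is compared with vehicle-treated growth.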
# [4] = NCI Yeast Anticancer Drug Screen. Data for the cln2 rad14 strain (AID 165);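 further: 0% = growth equal to vehicle treated cultures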; conditions: S. cerevisiae cln2 rad14 strain, at 50.0 µM, active compounds read high
# How it was run: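 Strain: cln2 rad14 yeast, altered in cell cycle control and DNA damage repair. Read-out: growth inhibition vs vehicle.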
# [5] = NCI Yeast Anticancer Drug Screen. Data for the bub3 strain (AID 167); conditions: S. cerevisiae bub3 mutant strain, at 50.0 µM, active compounds read high
# How it was run: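 Readout: yeast growth inhibition, expressed relative to vehicle-only wells. The test organism is a mutant strain from a panel with lesions in DNA repair or checkpoint genes.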
# [6] = NCI Yeast Anticancer Drug Screen. Data for the mlh1 rad18 strain (AID 175); conditions: S. cerevisiae mlh1 rad18 strain growth inhibition; at 50.0 µM; active compounds read high
# How it was run: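 A repair-deficient yeast strain is exposed to test compound, and growth is scored relative to vehicle-treated controls.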
SMILES,growth inhibition [1],growth inhibition [2],growth inhibition [3],growth inhibition [4],growth inhibition [5],growth inhibition [6]
CC(=O)[C@H]1CC[C@H]2[C@@H]3CC=C4N(CCO)C(=O)CC[C@]4(C)[C@H]3CC[C@]12C,-18.9%,-1.4%,14.8%,-28.1%,25.9%,13.3%
Cc1cc2cccc(C)c2[nH]1,-11.4%,-4.75%,18.6%,0.5%,4.6%,-9.2%
COC(=O)CCC(CCC(=O)O)([N+](=O)[O-])[N+](=O)[O-],2.05%,-5.65%,-6.3%,-36.4%,-12.1%,-11.8%
CCn1c(C)cc(=NC(=O)c2ccccc2O)n1-c1ccccc1,4.45%,9.8%,25.6%,11.5%,21%,16.7%
CC1(C)CCCC2(C)[C@@H]1CC[C@]13C[C@](C)(CC[C@@H]21)[C@@H]3CO (stereo partly specified),-17.8%,-2.9%,-22.6%,-3.35%,-32.1%,-19.9%
Nc1ncnc2c1nc(-c1ccccc1)n2C1OC(CO)C(O)C1O (stereo unspecified),27.4%,35.2%,-10.7%,9.75%,35.5%,34.4%
CC(=O)c1c(P(=O)(OC(C)C)OC(C)C)nn(-c2ccc([N+](=O)[O-])cc2)c1C,59.1%,20.1%,22.1%,-0.95%,14.2%,32.2%
C=C(C)CBr,-17.1%,-7.55%,-5.95%,5.35%,-5.45%,-3.5%
NC(=S)NO,-1.85%,-3.8%,2.35%,22.6%,8%,-19.9%
COC(CN1C=C(Sc2ccccc2)CC1)OC,49.2%,24.2%,32.3%,13%,27.5%,56.2%
COc1cc2ccnc(C#N)c2cc1OCc1ccccc1,-60.1%,-12.3%,-10.7%,-6.15%,-14.2%,-31.3%
COc1cc([N+](=O)[O-])c2ncccc2c1OC,5.55%,-11.1%,-22.1%,-20.2%,0.45%,68.2%
CCCCCCCN(CCCCCCC)CC(O)c1c(OC)c2ccccc2c2ccccc12 (stereo unspecified),94.8% (active),34.4%,96.2% (active),93% (active),24.9%,93.7% (active)
O=C1NC2(CCCCC2)N=C2C(Cl)CCCC12Cl (stereo unspecified),-22.1%,-24.5%,-0.7%,21%,-1.85%,-8.8%
O=c1cc(-c2ccccc2)oc2c1ccc1c(O)cccc12,11.1%,-2.5%,-6.9%,21.5%,31.9%,8.95%
NCCCc1c(-c2ccccc2)nc(N)[nH]c1=O,-3.15%,-15%,-35.5%,-28.4%,-58%,-3.05%
O=C(NC1CCCCC1)N(C(=O)C(F)(F)F)C1CCCCC1,9.05%,3.6%,-5.15%,9.8%,-2.4%,14.7%
COC1OCC(OS(C)(=O)=O)C(OS(C)(=O)=O)C1OS(C)(=O)=O (stereo unspecified),-22.5%,-6.1%,-26.1%,-55.2%,-1%,-2.85%
O=C(/C=C/c1ccccc1)NC(=S)Nc1ccccc1F,12.1%,-3.1%,-23.9%,-12.4%,29.7%,20.6%
O=c1cc2n(c(=O)n1-c1ccccc1)CCCC2,6.1%,6.6%,11.7%,12.2%,-9.25%,-6.8%
CN1c2ccc(C3N(C(=O)C(F)(F)F)C=CN3C(=O)C(F)(F)F)cc2Sc2cc(C3N(C(=O)C(F)(F)F)C=CN3C(=O)C(F)(F)F)ccc21,-3.65%,1.15%,-2%,-6.9%,1.05%,19.9%
